Over roughly 59,000 sequences, the read-out has its median near -0.00055; the lowest 2% begin near -2. Shown is part of a subset that was picked to be rich in the lowest values.

The assay is described as follows: Identification of proteins required for the processing of the EWS-FLI1 nascent transcript.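 Further: robust z of luciferase light less the median z of siRNAs with the same seed.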 Conditions: TC32 Ewing sarcoma NR0B1-luc vs CMV-luc (EWS-FLI1 target promoter against control promoter), 48 h; screened at 20 nM (by protocol). The method, then:
Ewing sarcoma (ES) cells depend on the EWS-FLI1 fusion transcription factor for cell survival. Using an assay of EWS-FLI1 activity and genome-wide siRNA screening we have identified proteins required for the processing of the EWS-FLI1 nascent transcript. Parallel genome-wide siRNA-mediated RNAi screens were conducted in Ewing sarcoma TC32 cell lines expressing a luciferase (luc) reporter protein driven by either the promoter of the EWS-FLI1 target gene NR0B1 (TC32-NR0B1-luc) or the CMV promoter (TC32-CMV-luc). Luciferase activity was assessed 48 hours post siRNA-transfection.
Twenty microl of serum-free media containing Lipofectamine RNAiMax (0.05 microl) was added to wells containing siRNA (0.8 pmol). Lipid and siRNA were allowed to complex for 45 min at ambient temperature before addition of 600 cells in RPMI-1640, 20% FBS to yield final transfection mixtures containing 20 nM siRNA in RPMI-1640, 10% FBS. Luciferase expression was measured using OneGlo (Promega, Madison, WI). The genome-wide screening campaign was conducted using Ambion's human genome library version 4.1 (Ambion, Austin TX). This library targets approximately 21000 human genes, three siRNAs per gene. Each siRNA is arrayed in an individual well of a 384-well plate. Parallel transfections were conducted in TC32-NR0B1-luc and TC32-CMV-luc cell lines and luciferase expression (OneGlo, Promega) was assayed 48 h later on a PerkinElmer Envision 2104 Multilabel plate reader (PerkinElmer, Waltham, MA). Qiagen's AllStars Negative control was incorporated on all screening plates for normalization (16 wells per plate). Qiagen, Germantown, MDsiGL4 was incorporated as a positive transfection control (16 wells per plate) on all plates. […] The raw luciferase data for the NR0B1- and CMV-luc screens were normalized and z-score-MAD transformed using standard methods (Chung et al., 2008). The miRNA-like seed sequence of every siRNA was determined and the median z-score for all siRNA sequences with the same seed sequence was calculated. This z-score was subtracted from the z-score associated with each siRNA with that seed sequence to generate a seed-adjusted z-score value (Z) that was used when the results for the three siRNAs corresponding to each gene were compared (Marine et al., 2012)
In turn, UACAAUAAAAGAAGCAUCU against PIGY yielded a seed-corrected z-score of 0.157.
In turn, UAUAUCGACAGCUCAGCUC against SUPT6H returned a seed-corrected z-score of -4.43.
The same measure for UCCGGAACAUAUGUUGUCG against TNFRSF11B: -0.942.
The same measure for AAAGUAGUCACCUGGACCA against ODF3: -2.14.
In turn, UUGAAGUUCAUUAGUCUCC against AK5 yielded a seed-corrected z-score of -0.322.
Sequence UUAUCUGGAAUGAACAAUG against PHF3 gave a seed-corrected z-score of -0.486.
The sequence UCUGUGAAAAUCUUCCACG against ZNF174 had a seed-corrected z-score of 0.076.
The same measure for AAUUCUUCAAAACUAACUU against S100G: 0.467; for AUAGUCACAAAUGAAUCCG against PLS3: 0.171.
UGUGAUGUUAGCAAUCUUC against TAS2R41 showed a seed-corrected z-score of -0.517.
With UUUCAUCUCACCUUUAUUG against RPL23P5, the seed-corrected z-score is -2.17.
As to AAACUUGUUUCUGCACAUG against OR2F1, the seed-corrected z-score was 1.3.
As for AUCUGUACAAAUCUCUUUG against ZNF140, the seed-corrected z-score was -0.593.
The sequence UUACACUUCAUUUCCAGAG against WNT11 came in with a seed-corrected z-score of 1.06.
As for UCAAUAACCAUGAAGAUGC against FAM162A, the seed-corrected z-score turned out to be 0.76.
Take UUCUUUGCCUCGCUUAUUC against OLFML2B: the seed-corrected z-score is 0.806.
For GAAUGUUCAUGUGAAAUGC against ZNF365, the seed-corrected z-score is 1.68.
Under UACAGGGUCAGGGAGAGGU against PTPN6 stands -2.18.
Sequence UGAACAUACAUCUUGAAUC against SRP19 showed a seed-corrected z-score of 0.739.
In turn, UUGCCUUCCAAGUUCUUUC against TNP2 registered a seed-corrected z-score of -0.491.
Under ACACCAGUGAUUACUGUGC against FLJ44635 stands -0.245.
Under AUACUCCACACCACAAAGC against LTB4R stands 0.354; under CGCGUACUGACGGAAACAC against RPS29P3, 0.649.
Under AUUGGUAUCCUAACUAUUC against EFHD1 stands 0.876; under UACGAUUCUUGAGUGGAAG against BACH1, 0.239; under UGAUGGUCACAAUCCUCUC against PCBP3, -2.79.
As to UCUUGGUCAGGUUUCCUCG against MUSTN1, the seed-corrected z-score was -0.107.
Turning to UCUUUGACAAGGACCCUUC against G2E3, the seed-corrected z-score was 1.23.
Under UUCUUUAGCAACAUCACAG against CBR4 stands 0.335; under UUCUUUACAUGCUGCAUUC against GALNT11, 0.394.
The same measure for UUAAGACAUAUCCUGGUGC against YY1AP1: -2.26; for AGUACUACAAACCAAAUCC against FAM35A: -0.242.
UUUAAGAUAGGCGACACUG against LMOD3 registered a seed-corrected z-score of 0.0486.
On to UUUGAUAGAGGUGCGGACG against OR6F1, for which the seed-corrected z-score worked out at -0.169.
The same measure for UGAUGAUCUACACUGAUUC against FAM91A1: -2.35.
The same measure for UUCGUAUUCAACUGACUGC against TCP11L1: 1.06; for AAGGCAACAGUGUCCCAUG against SMIM22: -1.28.
The sequence UGAGUUGAAGGUCUGCCCG against MPND came in with a seed-corrected z-score of -0.48.
Under AGAUCUACUAGUUCUUGUG against LRCH1 stands 0.758; under AUAGCUGCGAACAAAGGCC against ZNF404, -6.09; under UUCACGUUCAUUGCAGUCU against RAB5C, -1.4.
The same measure for AAACUACCCAAUUGUAAUC against OR9A4: 0.66.
For UGACUUGACUCCGAUCUGC against AP2A1, the seed-corrected z-score is -0.384.
Under AUGGUGUCAAGAAUAAGGC against ROPN1L stands 1.14; under UGAUAUAUAAGGCCCGGAC against RPL10A, -3.19.
Under AUUCGGGAUAUAUAGAUUG against LIN7C stands 0.308; under UGAUCUGCUAGGCAAGAGG against FASTKD1, -0.665.
The sequence UAGGAUUAAAUUAAUCCUC against GNE yielded a seed-corrected z-score of -0.0404.
The same measure for AAGGAUAUUAAGAAGAAUC against ARMCX1: 0.793.
In the case of UAUGUAUCUACCCAUCCGC against ATG3, the seed-corrected z-score is -1.27.
Under AAGCCGAAAAUUGAUCUGC against GLDC stands 0.214; under UCACUAUCAAGUCUGGUAC against CSMD3, 0.55; under UUUUUCCAUACUUCAAGCC against QRICH1, -0.708.
Under UUUUAUUCUUUCGCUUUUU against MEAF6 stands -1.39.
The same measure for UAAGUUGCACUUUCCAUUC against ZNF266: -3.46.
For the sequence CUUCAUAGUGGUGUCCACG against MUC3B, the seed-corrected z-score was -0.292.
Under UGCAUGACAAACAAAUUCC against GATAD1 stands 0.136; under UUUUAUUUUCACAGUAGCA against LOC441239, 0.865.
The sequence UCUUGUAGCGGAAAAGGCC against DUSP2 came in with a seed-corrected z-score of 0.0146.
Under UCACAUGCAUCAAUUUUCG against NDUFB5 stands 0.331.
Sequence UACUCGACCUUCUUUCACC against PPP3CB showed a seed-corrected z-score of 0.354.
Under UCACGUUUCACCAAGAUGC against EIF4A3 stands -2.2.
Sequence AUGUGGACAACCUUCUUUG against RPS10P9 registered a seed-corrected z-score of -1.14.
Consider UAUAUAUCGCCCAUCUCUC against OARD1, for which the seed-corrected z-score is -0.737.
The sequence UCUCUUUCCUCUGCGUGCG against GDF7 came in with a seed-corrected z-score of -2.92.
The same measure for AAACUUCCUAUUAUCGACC against SPRED2: -0.704.
Under UCUCAUACUUCCCAUGCCC against LSP1 stands -0.209.

These data come from PubChem BioAssay AID1159506 (National Center for Advancing Translational Sciences (NCATS), 2015).
